Experiment in all cases: DAPPL (digital affinity profiling via proximity ligation, sequencing); 10 mM Tris-HCl pH 7.5, 50 mM NaCl, 1 mM DTT, 4% glycerol, room temperature, 30 min; GST-TFs on glutathione beads, 16-mer random dsDNA library, 0.1% formaldehyde crosslink after washing; high values mean tight binding
One test concerns the target T1, FLI1 (Homo sapiens, UniProt Q01543 1-452).
T1 sequence: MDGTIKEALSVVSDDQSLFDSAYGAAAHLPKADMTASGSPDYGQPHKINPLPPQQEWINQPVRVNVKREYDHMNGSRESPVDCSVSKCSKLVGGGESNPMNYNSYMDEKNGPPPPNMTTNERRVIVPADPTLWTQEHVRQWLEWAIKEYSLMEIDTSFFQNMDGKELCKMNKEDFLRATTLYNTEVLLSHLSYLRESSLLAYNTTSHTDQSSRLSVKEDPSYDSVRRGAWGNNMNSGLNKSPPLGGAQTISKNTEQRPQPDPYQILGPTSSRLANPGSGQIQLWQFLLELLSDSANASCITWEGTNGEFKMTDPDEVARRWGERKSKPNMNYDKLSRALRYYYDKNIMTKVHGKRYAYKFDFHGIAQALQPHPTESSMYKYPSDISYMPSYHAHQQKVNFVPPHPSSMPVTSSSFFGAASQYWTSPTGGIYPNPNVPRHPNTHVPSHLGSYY
The following applies: protein: recombinant; tags: N-terminal GST; dsDNA, one strand shown. In outline: (§1)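 The binding signal reported is, for every hexamer, its read frequency for a factor over its read frequency for the tag-only sample. Reads came from pools of yeast-expressed, GST-fused human transcription factors on glutathione beads, barcoded with DNA and mixed with that sample, which were incubated with 200 nmole of a random double-stranded 16-mer DNA library in Tris/NaCl/DTT/glycerol buffer at room temperature for 30 min. After washing, the pools were crosslinked with 0.1% formaldehyde, proximity-ligated with BsaI/T4 ligase for 1 h at 37 °C, PCR-amplified and sequenced on an Illumina NextSeq500.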

Another test concerns the target T2, ELK1 (Homo sapiens, UniProt P19419 1-428).
T2 sequence: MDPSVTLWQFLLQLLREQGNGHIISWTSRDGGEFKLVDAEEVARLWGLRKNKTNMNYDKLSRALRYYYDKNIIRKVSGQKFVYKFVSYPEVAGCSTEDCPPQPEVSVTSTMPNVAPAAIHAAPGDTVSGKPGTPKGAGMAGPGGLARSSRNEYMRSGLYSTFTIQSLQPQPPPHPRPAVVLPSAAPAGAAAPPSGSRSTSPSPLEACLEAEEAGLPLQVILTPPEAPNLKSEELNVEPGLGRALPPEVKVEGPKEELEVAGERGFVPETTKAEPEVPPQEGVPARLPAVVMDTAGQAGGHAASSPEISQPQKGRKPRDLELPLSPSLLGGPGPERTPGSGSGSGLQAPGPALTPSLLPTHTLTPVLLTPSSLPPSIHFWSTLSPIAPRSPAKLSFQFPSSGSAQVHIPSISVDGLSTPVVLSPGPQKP
Particulars: protein: recombinant; tags: N-terminal GST; dsDNA, one strand shown. In outline: as §1

For a further test, the target named is T3, GABPA (Homo sapiens, UniProt Q06546 1-454).
T3 sequence: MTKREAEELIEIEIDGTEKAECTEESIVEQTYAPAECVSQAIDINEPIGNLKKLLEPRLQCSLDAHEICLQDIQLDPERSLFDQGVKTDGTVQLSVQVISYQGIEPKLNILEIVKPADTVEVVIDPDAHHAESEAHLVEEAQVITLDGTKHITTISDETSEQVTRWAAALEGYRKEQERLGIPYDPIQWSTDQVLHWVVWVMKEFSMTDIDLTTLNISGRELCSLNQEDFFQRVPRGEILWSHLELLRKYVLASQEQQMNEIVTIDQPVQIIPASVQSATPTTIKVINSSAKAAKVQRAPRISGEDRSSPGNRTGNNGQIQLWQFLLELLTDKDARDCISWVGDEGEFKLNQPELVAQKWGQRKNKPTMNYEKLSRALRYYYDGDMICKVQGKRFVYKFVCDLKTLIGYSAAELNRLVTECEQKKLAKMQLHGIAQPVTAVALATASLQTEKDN
The following applies: protein: recombinant; tags: N-terminal GST; dsDNA, one strand shown. In outline:
as §1

In the next test the target is T4, ERG (Homo sapiens, UniProt P11308 1-479).
T4 sequence: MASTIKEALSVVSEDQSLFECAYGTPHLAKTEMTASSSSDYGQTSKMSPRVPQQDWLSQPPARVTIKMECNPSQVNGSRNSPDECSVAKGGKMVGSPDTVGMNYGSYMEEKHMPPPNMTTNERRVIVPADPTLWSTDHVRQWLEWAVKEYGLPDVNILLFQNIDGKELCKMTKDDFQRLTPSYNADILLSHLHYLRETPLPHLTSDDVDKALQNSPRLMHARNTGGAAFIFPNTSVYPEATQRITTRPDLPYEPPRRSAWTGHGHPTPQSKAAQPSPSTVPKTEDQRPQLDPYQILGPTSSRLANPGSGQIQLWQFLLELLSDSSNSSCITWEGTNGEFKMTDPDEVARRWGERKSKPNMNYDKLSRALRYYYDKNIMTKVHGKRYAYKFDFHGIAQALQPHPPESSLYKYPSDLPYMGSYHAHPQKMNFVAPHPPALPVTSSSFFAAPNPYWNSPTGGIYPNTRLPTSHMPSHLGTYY
The following applies: protein: recombinant; tags: N-terminal GST; dsDNA, one strand shown. In outline:
as §1

In the next test the target is ELF1 (Homo sapiens, UniProt P32519 1-619). The following applies: protein: recombinant; tags: N-terminal GST; dsDNA, one strand shown. In outline:
as §1

The next test addresses T5, EHF (Homo sapiens, UniProt Q9NZC4 1-300).
T5 sequence: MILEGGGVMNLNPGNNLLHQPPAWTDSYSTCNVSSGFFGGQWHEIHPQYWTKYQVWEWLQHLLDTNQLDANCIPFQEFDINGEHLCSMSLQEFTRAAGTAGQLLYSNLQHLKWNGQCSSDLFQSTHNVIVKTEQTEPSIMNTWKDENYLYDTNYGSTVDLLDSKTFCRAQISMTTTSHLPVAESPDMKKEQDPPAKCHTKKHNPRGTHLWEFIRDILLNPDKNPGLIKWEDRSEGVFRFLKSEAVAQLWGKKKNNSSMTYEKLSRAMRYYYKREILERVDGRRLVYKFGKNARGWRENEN
Particulars: protein: recombinant; tags: N-terminal GST; dsDNA, one strand shown. In outline: as §1

Another test concerns the target SPI1 (Homo sapiens, UniProt P17947 1-270). The following applies: protein: recombinant; tags: N-terminal GST; dsDNA, one strand shown. In outline: as §1
Another test addresses SPIB (Homo sapiens, UniProt Q01892 1-262). Particulars: protein: recombinant; tags: N-terminal GST; dsDNA, one strand shown. In outline: as §1
Another test addresses T6, ELK3 (Homo sapiens, UniProt P41970 1-407).
T6 sequence: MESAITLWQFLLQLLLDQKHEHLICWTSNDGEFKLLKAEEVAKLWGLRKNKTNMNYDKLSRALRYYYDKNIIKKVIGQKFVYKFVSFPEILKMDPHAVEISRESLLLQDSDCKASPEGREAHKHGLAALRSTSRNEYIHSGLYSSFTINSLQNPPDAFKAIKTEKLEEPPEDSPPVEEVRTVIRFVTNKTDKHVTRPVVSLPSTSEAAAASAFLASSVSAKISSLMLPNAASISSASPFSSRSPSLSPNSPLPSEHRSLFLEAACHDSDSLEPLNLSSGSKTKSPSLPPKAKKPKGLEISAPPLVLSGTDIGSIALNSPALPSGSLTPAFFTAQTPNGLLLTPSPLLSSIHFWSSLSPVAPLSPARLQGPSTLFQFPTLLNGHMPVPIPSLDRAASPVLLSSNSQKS
Particulars: protein: recombinant; tags: N-terminal GST; dsDNA, one strand shown. In outline:
as §1

The target of the next test is T7, FEV (Homo sapiens, UniProt Q99581 1-238).
T7 sequence: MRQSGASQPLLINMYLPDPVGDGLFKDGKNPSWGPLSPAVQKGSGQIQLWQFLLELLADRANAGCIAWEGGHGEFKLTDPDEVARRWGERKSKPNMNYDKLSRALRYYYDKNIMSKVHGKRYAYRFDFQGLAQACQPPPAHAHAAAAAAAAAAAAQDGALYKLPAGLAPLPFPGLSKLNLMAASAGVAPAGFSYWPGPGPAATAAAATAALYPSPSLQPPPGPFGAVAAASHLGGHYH
The following applies: protein: recombinant; tags: N-terminal GST; dsDNA, one strand shown. In outline:
as §1

A further test concerns the target ETV5 (Homo sapiens, UniProt P41161 1-510). Particulars: protein: recombinant; tags: N-terminal GST; dsDNA, one strand shown. In outline:
as §1

In a further test the target is HSF1 (Homo sapiens, UniProt Q00613 1-529). The following applies: protein: recombinant; tags: N-terminal GST; chain copies: 3; dsDNA, one strand shown. In outline:
as §1

In a further test the target is T8, SPIC (Homo sapiens, UniProt Q8N5J4 1-248).
T8 sequence: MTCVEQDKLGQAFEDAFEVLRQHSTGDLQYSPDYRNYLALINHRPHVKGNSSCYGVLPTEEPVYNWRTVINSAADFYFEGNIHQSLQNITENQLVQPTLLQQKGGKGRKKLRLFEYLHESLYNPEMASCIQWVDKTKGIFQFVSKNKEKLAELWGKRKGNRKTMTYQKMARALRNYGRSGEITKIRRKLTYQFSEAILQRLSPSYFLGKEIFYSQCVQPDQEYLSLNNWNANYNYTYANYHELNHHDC
Particulars: protein: recombinant; tags: N-terminal GST; dsDNA, one strand shown. In outline: as §1

A further test addresses ELF4 (Homo sapiens, UniProt Q99607 1-663). Particulars: protein: recombinant; tags: N-terminal GST; dsDNA, one strand shown. In outline:
as §1

Another test addresses T9, ELK4 (Homo sapiens, UniProt P28324-2 1-405).
T9 sequence: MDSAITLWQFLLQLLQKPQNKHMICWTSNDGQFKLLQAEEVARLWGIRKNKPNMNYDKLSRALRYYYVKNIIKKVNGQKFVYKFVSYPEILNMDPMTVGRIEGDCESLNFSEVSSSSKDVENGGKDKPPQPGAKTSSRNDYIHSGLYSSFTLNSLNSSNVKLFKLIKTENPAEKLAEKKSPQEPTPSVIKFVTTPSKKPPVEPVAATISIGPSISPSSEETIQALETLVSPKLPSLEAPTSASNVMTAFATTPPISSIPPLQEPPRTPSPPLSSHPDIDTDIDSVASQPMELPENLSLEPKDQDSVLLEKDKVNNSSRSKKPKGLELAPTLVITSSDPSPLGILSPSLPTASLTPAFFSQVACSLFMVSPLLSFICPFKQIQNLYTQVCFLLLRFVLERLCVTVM
Particulars: protein: recombinant; tags: N-terminal GST; dsDNA, one strand shown. In outline:
as §1

The next test concerns the target T10, ETV2 (Homo sapiens, UniProt O00321 1-342).
T10 sequence: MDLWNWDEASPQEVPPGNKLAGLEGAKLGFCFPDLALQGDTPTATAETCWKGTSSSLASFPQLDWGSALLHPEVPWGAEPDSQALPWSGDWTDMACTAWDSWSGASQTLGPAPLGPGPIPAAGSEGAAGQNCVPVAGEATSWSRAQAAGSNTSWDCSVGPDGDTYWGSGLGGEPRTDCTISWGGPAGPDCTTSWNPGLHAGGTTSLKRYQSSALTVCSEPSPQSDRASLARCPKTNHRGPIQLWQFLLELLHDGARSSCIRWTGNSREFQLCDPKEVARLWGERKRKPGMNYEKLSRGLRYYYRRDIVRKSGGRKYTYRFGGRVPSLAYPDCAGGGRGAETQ
The following applies: protein: recombinant; tags: N-terminal GST; dsDNA, one strand shown. In outline: as §1

A further test concerns the target T11, ELF3 (Homo sapiens, UniProt P78545 1-371).
T11 sequence: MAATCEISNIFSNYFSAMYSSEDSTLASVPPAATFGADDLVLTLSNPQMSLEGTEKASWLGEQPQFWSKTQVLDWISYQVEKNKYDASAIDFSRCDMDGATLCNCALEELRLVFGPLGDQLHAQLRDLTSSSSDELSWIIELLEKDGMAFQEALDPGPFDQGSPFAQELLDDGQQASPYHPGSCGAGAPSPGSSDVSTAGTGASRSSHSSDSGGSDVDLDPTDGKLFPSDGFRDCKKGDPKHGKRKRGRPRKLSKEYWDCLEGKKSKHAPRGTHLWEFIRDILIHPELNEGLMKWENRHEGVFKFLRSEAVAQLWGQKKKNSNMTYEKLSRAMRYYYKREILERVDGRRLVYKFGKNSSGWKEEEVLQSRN
The following applies: protein: recombinant; tags: N-terminal GST; dsDNA, one strand shown. In outline: as §1

The target of another test is CRX (Homo sapiens, UniProt O43186 1-299). The following applies: protein: recombinant; tags: N-terminal GST; dsDNA, one strand shown. In outline: as §1
CRX, sequence (O43186 whole entry): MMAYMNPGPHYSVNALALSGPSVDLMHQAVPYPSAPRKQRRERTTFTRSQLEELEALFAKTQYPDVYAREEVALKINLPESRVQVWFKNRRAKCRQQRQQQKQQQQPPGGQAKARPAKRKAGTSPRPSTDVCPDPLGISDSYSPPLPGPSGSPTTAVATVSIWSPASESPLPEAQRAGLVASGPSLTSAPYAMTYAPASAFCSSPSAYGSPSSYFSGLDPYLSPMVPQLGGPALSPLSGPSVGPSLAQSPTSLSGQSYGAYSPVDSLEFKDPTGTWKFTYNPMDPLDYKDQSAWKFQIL
In a further test the target is ETV1 (Homo sapiens, UniProt P50549 1-477). The following applies: protein: recombinant; tags: N-terminal GST; dsDNA, one strand shown. In outline: as §1
ETV1, sequence (P50549 whole entry): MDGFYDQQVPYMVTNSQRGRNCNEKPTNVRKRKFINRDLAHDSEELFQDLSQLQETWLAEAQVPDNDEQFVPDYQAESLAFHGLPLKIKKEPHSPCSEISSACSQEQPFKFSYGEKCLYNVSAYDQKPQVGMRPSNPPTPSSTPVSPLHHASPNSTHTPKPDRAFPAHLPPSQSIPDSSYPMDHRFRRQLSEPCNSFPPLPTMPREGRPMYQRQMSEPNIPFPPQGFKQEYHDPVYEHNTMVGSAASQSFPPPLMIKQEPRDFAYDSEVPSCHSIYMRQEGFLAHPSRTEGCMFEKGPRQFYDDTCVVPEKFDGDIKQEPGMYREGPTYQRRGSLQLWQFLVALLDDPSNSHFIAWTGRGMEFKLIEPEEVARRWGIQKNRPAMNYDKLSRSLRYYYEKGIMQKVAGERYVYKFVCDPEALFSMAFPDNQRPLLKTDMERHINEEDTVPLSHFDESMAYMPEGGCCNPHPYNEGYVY

Experimental findings from article PMC7862700, “An all-to-all approach to the identification of sequence-specific readers for epigenetic DNA modifications on cytosine” are described below.

ELF1, sequence (P32519 whole entry): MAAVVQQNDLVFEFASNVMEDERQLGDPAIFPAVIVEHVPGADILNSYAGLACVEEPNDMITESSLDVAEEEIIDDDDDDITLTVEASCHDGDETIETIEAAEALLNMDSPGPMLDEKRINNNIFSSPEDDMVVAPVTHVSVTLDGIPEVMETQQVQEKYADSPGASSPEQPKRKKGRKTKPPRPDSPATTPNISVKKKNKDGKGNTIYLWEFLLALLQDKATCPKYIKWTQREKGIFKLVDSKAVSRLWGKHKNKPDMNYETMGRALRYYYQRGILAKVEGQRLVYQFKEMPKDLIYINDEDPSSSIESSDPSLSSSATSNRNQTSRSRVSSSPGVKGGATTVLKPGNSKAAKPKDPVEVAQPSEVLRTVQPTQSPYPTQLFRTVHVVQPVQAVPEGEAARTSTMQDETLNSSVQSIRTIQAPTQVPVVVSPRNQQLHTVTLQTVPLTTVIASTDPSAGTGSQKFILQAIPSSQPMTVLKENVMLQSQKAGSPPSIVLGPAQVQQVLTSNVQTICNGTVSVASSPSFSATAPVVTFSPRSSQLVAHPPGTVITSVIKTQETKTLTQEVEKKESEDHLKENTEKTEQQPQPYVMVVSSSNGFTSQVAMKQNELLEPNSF
ETV5, sequence (P41161 whole entry): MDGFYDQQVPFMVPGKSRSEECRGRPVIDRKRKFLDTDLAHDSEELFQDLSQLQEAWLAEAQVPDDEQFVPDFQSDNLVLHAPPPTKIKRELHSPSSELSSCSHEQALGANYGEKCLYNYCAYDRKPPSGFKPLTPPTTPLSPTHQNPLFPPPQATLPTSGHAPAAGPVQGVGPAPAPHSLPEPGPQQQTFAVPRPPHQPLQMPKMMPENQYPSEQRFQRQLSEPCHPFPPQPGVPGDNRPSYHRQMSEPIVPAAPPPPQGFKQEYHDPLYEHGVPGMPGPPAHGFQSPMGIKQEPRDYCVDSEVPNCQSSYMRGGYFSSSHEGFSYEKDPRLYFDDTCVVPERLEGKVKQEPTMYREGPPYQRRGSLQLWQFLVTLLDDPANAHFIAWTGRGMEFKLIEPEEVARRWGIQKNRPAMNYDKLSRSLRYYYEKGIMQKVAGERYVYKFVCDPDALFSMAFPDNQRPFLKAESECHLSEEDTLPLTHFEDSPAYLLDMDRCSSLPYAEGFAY
HSF1, sequence (Q00613 whole entry): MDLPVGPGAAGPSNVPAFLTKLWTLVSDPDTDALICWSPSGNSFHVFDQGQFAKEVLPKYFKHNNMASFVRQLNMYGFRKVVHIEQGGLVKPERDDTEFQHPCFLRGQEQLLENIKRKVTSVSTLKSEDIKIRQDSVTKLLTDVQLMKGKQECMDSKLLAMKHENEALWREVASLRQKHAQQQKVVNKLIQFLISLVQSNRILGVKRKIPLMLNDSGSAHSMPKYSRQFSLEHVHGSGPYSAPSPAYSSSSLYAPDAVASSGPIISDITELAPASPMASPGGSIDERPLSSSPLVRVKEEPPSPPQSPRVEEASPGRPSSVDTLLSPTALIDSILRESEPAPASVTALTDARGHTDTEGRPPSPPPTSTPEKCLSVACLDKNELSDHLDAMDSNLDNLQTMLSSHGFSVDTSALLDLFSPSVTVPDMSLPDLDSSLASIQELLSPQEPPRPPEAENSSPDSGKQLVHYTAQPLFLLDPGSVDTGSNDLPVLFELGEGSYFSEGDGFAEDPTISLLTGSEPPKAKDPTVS
ELF4, sequence (Q99607 whole entry): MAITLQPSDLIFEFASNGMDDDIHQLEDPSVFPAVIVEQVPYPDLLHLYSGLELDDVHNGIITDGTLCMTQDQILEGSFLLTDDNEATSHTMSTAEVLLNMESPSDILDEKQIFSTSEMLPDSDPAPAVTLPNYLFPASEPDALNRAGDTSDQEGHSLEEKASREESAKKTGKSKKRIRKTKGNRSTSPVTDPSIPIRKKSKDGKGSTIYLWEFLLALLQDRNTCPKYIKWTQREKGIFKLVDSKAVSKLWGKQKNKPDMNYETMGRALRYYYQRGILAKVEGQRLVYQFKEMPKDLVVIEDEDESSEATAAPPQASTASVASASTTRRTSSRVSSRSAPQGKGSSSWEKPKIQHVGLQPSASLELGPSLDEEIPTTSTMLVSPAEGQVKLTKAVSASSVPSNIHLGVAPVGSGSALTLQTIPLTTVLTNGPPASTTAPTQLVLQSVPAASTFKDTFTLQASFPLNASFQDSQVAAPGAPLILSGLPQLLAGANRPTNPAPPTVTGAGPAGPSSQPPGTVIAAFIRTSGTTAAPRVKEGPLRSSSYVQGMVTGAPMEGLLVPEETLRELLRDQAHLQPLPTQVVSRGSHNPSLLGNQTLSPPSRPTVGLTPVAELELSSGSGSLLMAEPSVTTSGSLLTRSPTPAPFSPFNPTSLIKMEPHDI
SPIB, sequence (Q01892 whole entry): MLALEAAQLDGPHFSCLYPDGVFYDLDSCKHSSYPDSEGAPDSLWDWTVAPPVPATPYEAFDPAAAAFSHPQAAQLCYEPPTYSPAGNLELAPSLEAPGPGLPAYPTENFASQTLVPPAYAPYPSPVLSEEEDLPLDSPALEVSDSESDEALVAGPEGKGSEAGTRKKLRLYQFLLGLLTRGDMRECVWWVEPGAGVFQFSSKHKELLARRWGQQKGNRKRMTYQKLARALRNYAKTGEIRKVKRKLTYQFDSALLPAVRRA

For the sequence TCCACT, the binding signal is 1.47 fold enrichment (6-mer frequency, TF over GST control) with FLI1; 1.52 fold enrichment (6-mer frequency, TF over GST control) with ELK1; 1.51 fold enrichment (6-mer frequency, TF over GST control) with GABPA; 1.54 fold enrichment (6-mer frequency, TF over GST control) in the test with ERG; 1.5 fold enrichment (6-mer frequency, TF over GST control) with ELF1; 1.36 fold enrichment (6-mer frequency, TF over GST control) in the test with EHF. Besides, the binding signal with SPI1 is 1.5 fold enrichment (6-mer frequency, TF over GST control); in the test with SPIB it was 1.39 fold enrichment (6-mer frequency, TF over GST control); in the test with ELK3, 1.49 fold enrichment (6-mer frequency, TF over GST control); in the test with FEV, 1.54 fold enrichment (6-mer frequency, TF over GST control); in the test with ETV5, 1.49 fold enrichment (6-mer frequency, TF over GST control); with HSF1 it was 1.47 fold enrichment (6-mer frequency, TF over GST control). In addition, the binding signal is 1.4 fold enrichment (6-mer frequency, TF over GST control) with SPIC; 1.51 fold enrichment (6-mer frequency, TF over GST control) in the test with ELF4; 1.49 fold enrichment (6-mer frequency, TF over GST control) with ELK4; 1.48 fold enrichment (6-mer frequency, TF over GST control) with ETV2; 1.25 fold enrichment (6-mer frequency, TF over GST control) with ELF3; 1.33 fold enrichment (6-mer frequency, TF over GST control) in the test with CRX. Also, the binding signal with ETV1 is 1.41 fold enrichment (6-mer frequency, TF over GST control).
